Reference: PubChem BioAssay
Calls of active or inactive are those of the source.

Key:
[1] = tested on: PRMT1 (protein arginine N-methyltransferase 1); experiment: small molecules binding arginine methyltransferase PRMT1 – biochemical, small-molecule microarray, 635 nm fluorescence, primary screen (AID 1088); details: higher = more signal;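 also: binding of Prmt1 protein to compounds spotted on small-molecule microarray slides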
[2] = growth effects on S. cerevisiae YJM789 – YJM789 clinical isolate, OD600, 24 h, basal, primary screen (AID 1089); details: higher = more signal, called active from +8 up or from −8 down;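 also: growth of clinical yeast isolate S. cerevisiae YJM 789 seeded 1000 cells per well; test concentration not given here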
[3] = S. pombe growth modifiers, basal conditions – strain 972, OD600, 24 h, no modulator, primary screen (AID 1090);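 also: basal condition with compound alone and no growth modifier present; test concentration not given here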; details: S. pombe 972 growth, higher = more signal, called active from +8 up or from −8 down
[4] = budding yeast growth modifiers under rapamycin – strain BY4716, OD600, 96 h, primary screen (AID 1091); also: test concentration not given here; details: S. cerevisiae BY4716 + rapamycin, higher = more signal, called active from +8 up or from −8 down
[5] = target: Torsin-1A-interacting protein 2 (Homo sapiens) (UniProt Q8NFQ8); experiment: small molecules binding lysate-expressed LULL1 – cell lysate, human LULL1 lysate, 635/667 nm fluorescence, primary screen (AID 1092); details: small-molecule microarray, hLULL1 lysate binding, 635 nm fluorescence; higher = more signal;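 also: probe is lysate of COS7 cells overexpressing human LULL1; score merges per-feature 667 nm fluorescence with signal-to-noise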
Torsin-1A-interacting protein 2 (Homo sapiens), sequence (Q8NFQ8 whole entry, looked up): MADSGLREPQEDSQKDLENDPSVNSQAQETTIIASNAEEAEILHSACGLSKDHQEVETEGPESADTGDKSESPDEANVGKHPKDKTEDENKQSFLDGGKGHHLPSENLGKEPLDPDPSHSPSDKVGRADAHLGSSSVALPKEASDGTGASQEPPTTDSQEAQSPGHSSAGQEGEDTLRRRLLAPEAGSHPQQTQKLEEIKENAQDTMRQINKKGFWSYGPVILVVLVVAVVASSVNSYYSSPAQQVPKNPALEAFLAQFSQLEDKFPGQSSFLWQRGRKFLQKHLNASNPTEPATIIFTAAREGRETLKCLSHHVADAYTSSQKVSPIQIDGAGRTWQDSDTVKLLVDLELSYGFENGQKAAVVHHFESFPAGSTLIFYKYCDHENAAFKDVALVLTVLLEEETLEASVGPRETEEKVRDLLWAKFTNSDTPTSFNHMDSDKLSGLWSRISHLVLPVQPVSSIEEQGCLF

[6] = optical density change of DRC41 E. coli – strain DRC41, OD650, 24 h, E. coli filamentation project, primary screen (AID 1093);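 also: MC1000 strain lacking acrAB efflux and sulA so SOS filamentation is blocked; test concentration not given here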; details: E. coli DRC41 growth, higher = more signal, called active from +8 up or from −8 down
[7] = probe aLefty2 binding to arrayed compounds – biochemical, biotinylated probe, 635/667 nm fluorescence, primary screen (AID 1094); details: small-molecule microarray, higher = more signal;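 also: score merges spot fluorescence near 667 nm with spot signal-to-noise ratio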
[8] = tested on: Noggin (protein binding on small-molecule microarray); experiment: small molecules binding Noggin protein – biochemical, 635/667 nm fluorescence, primary screen (AID 1095); details: 635 nm fluorescence, higher = more signal;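 also: score merges 667 nm feature fluorescence with signal to noise over triplicate slides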
[9] = target: Neurogenic locus notch homolog protein 3 (Homo sapiens) (UniProt Q9UM47); experiment: small molecules binding NOTCH3 protein – biochemical, 635/667 nm fluorescence, primary screen (AID 1096); details: small-molecule microarray, 635 nm fluorescence, higher = more signal
Neurogenic locus notch homolog protein 3 (Homo sapiens), sequence (Q9UM47 whole entry, looked up): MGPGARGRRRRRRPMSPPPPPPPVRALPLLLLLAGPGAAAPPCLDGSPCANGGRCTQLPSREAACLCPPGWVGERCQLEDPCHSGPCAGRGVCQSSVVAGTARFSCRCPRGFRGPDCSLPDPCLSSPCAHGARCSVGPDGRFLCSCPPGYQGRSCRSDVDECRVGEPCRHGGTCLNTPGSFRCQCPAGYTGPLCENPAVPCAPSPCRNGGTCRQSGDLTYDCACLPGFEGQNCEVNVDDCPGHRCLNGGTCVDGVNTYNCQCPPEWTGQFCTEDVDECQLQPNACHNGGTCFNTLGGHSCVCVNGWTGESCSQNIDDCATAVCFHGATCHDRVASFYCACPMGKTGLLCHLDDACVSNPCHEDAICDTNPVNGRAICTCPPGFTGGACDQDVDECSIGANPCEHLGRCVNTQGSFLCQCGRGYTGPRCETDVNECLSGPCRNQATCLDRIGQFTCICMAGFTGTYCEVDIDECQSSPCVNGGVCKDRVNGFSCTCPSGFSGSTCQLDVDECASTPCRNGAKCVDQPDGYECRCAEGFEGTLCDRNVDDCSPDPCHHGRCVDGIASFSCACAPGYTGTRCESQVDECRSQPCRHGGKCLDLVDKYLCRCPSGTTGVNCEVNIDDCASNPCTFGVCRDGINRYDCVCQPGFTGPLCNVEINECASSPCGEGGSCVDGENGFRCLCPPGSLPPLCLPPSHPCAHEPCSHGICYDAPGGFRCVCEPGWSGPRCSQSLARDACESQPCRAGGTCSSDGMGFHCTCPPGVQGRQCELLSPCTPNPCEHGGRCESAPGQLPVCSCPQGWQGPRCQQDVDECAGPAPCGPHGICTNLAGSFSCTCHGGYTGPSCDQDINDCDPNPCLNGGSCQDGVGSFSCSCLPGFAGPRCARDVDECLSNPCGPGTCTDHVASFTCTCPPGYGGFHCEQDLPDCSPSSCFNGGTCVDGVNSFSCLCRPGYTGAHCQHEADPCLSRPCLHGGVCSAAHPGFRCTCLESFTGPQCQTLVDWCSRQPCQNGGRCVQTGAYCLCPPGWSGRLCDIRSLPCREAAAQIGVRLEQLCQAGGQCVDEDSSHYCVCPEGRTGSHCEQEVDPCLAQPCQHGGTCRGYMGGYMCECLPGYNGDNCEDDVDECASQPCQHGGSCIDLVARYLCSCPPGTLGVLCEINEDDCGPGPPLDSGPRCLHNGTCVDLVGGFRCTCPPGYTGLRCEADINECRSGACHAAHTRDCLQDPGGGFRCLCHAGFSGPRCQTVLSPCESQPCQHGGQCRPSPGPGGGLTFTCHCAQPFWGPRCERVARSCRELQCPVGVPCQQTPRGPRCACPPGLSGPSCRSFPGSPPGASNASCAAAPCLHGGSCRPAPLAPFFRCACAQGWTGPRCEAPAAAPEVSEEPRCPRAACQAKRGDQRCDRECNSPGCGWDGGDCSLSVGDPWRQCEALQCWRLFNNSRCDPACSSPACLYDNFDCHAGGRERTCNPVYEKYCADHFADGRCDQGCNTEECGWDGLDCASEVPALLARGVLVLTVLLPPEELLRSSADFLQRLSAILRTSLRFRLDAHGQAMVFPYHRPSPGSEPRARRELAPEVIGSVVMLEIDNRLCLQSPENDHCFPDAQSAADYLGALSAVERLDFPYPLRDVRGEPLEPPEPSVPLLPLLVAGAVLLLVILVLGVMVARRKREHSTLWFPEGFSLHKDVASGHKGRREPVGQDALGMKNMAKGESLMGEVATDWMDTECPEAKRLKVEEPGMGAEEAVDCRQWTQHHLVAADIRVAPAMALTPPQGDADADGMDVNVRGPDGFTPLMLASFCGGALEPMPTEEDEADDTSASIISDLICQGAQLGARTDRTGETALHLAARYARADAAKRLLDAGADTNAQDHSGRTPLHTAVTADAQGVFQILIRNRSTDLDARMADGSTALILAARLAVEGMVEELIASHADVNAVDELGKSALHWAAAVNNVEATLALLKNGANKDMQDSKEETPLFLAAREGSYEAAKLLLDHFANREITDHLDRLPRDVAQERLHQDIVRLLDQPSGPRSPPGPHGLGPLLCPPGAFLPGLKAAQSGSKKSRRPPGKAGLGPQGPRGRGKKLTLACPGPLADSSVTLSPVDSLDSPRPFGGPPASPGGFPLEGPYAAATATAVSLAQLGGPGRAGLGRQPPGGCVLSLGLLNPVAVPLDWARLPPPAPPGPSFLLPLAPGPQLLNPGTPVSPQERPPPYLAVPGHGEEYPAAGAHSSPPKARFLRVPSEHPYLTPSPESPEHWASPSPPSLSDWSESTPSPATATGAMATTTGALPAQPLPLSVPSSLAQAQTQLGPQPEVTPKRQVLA

[10] = probe aEGFR binding to arrayed compounds – biochemical, biotinylated probe, 635/667 nm fluorescence, primary screen (AID 1097); details: small-molecule microarray, higher = more signal;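 also: probe is a biotinylated anti-EGFR antibody binding compounds printed on slides; score combines fluorescence near 667 nm and signal to noise of each spot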
[11] = tested on: Plasmodium falciparum Sir2 (PF13_0152, Sir2A); experiment: Plasmodium falciparum Sir2A binding compounds – biochemical, small-molecule microarray, 635 nm fluorescence, primary screen (AID 1098); details: fluorescence 635 nm, higher = more signal;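 also: score merges spot fluorescence intensity with its signal-to-noise ratio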
[12] = probe aDKK1 binding to arrayed compounds – biochemical, biotinylated probe, 635/667 nm fluorescence, primary screen (AID 1099); details: small-molecule microarray, higher = more signal;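 also: score merges 667nm spot fluorescence with signal to noise across triplicate slides; reference of the scale not given here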
[13] = probe aCHRDL2 binding to arrayed compounds – biochemical, biotinylated probe, 635/667 nm fluorescence, primary screen (AID 1100); details: small-molecule microarray, higher = more signal
[14] = change in splice reporter luminescence, either direction, cell-based, HEK293, spliceosome inhibition project, primary screen (AID 1101); details: HEK293 splicing luciferase reporter, 24 h, higher = more signal, called active from +8 up or from −8 down;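 also: HEK293 cells carrying a splicing-competent luciferase reporter gene; test concentration not given here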
[15] = target: Fibroblast growth factor 10 (Homo sapiens) (UniProt O15520); experiment: compounds binding fibroblast growth factor 10 – biochemical, small-molecule microarray, 635 nm fluorescence, primary screen (AID 1102); details: FGF10 binding, fluorescence 635 nm, higher = more signal
Fibroblast growth factor 10 (Homo sapiens), sequence (O15520 whole entry, looked up): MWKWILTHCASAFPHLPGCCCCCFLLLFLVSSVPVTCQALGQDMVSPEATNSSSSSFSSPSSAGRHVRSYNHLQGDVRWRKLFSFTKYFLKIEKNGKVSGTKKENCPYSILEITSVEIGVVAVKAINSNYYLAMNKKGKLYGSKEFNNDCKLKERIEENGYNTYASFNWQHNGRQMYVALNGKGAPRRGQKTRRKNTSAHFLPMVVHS

[16] = tested on: glycogen synthase kinase-3 (GSK3A per assay name; protocol says GSK3B); experiment: compounds binding glycogen synthase kinase-3 – biochemical, small-molecule microarray, 635 nm fluorescence, GSK3A, primary screen (AID 1103); details: fluorescence 635 nm, higher = more signal; also: the record names both GSK3A and GSK3B
[17] = target: Epidermal growth factor receptor (Homo sapiens) (UniProt P00533); experiment: compounds binding epidermal growth factor receptor – biochemical, small-molecule microarray, 635 nm fluorescence, primary screen (AID 1104); details: EGFR binding, higher = more signal;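 also: score merges 667 nm emission intensity with spot signal to noise over triplicate slides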
Epidermal growth factor receptor (Homo sapiens), sequence (P00533 whole entry, looked up): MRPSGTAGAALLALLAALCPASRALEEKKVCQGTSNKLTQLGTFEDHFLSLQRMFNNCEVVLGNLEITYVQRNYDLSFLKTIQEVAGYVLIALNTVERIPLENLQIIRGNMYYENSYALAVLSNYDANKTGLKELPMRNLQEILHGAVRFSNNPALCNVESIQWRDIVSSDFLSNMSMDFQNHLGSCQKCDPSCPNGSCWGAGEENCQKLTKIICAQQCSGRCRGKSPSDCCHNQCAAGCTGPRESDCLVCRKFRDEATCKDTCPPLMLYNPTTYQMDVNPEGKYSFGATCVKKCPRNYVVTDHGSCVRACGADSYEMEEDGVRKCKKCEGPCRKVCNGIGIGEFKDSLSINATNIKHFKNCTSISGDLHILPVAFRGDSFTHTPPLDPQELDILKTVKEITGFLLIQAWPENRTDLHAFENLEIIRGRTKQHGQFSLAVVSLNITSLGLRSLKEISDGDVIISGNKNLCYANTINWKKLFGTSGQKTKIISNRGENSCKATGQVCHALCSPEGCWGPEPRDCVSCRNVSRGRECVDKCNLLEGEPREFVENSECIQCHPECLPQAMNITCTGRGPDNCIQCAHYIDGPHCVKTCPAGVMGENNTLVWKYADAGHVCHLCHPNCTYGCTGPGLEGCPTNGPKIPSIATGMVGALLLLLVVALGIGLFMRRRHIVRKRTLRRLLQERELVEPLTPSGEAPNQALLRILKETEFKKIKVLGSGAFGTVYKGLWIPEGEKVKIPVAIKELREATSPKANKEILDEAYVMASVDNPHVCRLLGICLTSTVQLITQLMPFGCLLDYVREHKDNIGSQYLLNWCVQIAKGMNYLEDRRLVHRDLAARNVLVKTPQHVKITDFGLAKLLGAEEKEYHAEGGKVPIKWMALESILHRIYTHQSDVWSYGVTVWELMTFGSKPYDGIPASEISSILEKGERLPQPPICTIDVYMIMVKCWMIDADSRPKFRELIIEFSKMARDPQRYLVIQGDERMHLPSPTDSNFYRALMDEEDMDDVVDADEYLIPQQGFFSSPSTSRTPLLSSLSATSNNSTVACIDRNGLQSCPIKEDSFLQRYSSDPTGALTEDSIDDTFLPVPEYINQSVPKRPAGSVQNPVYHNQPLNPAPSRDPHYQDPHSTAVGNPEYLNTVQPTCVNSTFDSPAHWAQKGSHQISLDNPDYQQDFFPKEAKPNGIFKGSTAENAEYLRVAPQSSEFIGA

[18] = target: Follistatin-related protein 3 (Homo sapiens) (UniProt O95633); experiment: compounds binding follistatin-related protein 3 – biochemical, small-molecule microarray, 635 nm fluorescence, primary screen (AID 1105); details: FSTL3 binding, higher = more signal;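 also: score merges emission near 667 nm and signal to noise per printed spot across three slides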
Follistatin-related protein 3 (Homo sapiens), sequence (O95633 whole entry, looked up): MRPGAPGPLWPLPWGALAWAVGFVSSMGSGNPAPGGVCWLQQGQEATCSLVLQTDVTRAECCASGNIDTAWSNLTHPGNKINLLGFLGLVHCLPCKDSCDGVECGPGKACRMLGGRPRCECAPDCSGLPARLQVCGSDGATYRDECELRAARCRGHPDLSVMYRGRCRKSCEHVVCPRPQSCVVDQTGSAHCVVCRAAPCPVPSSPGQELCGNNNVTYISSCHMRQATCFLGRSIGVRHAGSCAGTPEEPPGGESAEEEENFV

[19] = target: Dickkopf-related protein 1 (Homo sapiens) (UniProt O94907); experiment: small molecules binding DKK1 protein – biochemical, small-molecule microarray, 635 nm fluorescence scan, primary screen (AID 1106); details: higher = more signal;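 also: score merges emission near 667 nm with signal to noise over three replicate slides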
Dickkopf-related protein 1 (Homo sapiens), sequence (O94907 whole entry, looked up): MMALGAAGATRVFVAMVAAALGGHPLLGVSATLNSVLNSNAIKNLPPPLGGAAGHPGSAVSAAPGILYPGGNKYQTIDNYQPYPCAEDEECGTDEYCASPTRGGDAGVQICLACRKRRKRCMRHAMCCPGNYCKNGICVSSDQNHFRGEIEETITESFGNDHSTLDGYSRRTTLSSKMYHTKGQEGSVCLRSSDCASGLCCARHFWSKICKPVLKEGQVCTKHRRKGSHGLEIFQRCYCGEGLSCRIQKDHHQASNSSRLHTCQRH

[20] = tested on: Inhibin beta A chain (activin A); experiment: small molecules binding activin A – biochemical, small-molecule microarray, 635 nm fluorescence scan, primary screen (AID 1107); details: INHBA, higher = more signal;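 also: mouse activin A protein probed at 4.33 µg/mL on printed slides; score merges bound-protein fluorescence near 667 nm with spot signal-to-noise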

SMILES	composite z-score [1]	z-score [2]	z-score [3]	z-score [4]	composite z-score [5]	z-score [6]	composite z-score [7]	composite z-score [8]	composite z-score [9]	composite z-score [10]	composite z-score [11]	composite z-score [12]	composite z-score [13]	z-score [14]	composite z-score [15]	composite z-score [16]	composite z-score [17]	composite z-score [18]	composite z-score [19]	composite z-score [20]
[N-]=[N+]=NCc1ccccc1[C@@H]1OC(c2ccc(OCCCO)cc2)=N[C@]1(Cc1ccccc1N=[N+]=[N-])C(=O)NCC(O)CO (stereo not given in full)	1.18	0.263 (inactive)	0.21 (inactive)	0.622 (inactive)	3.29	0.712 (inactive)	0.81	0.92	0.962	0.235	1.29	1.28	0.98	1.25 (inactive)	0.846	0.898	0.0004	0.418	0.0477	1.22
COCCCNC(=O)[C@@H]1c2ccccc2C(=O)N(Cc2ccc(OC(F)(F)F)cc2)[C@H]1c1ccc(CO)cc1	1.34	-0.975 (inactive)	-0.153 (inactive)	-0.97 (inactive)	2.36	-0.518 (inactive)	-0.0687	0.489	0.554	-0.0949	0.499	0.21	0.215	0.0366 (inactive)	0.393	0.723	0.0725	0.481	0.743	0.639
COC(=O)C(CC#Cc1ccc2c(c1)[C@]1(C(=O)N2)[C@H](c2ccccc2OCCO)N2[C@H](c3ccccc3)[C@H](c3ccccc3)OC(=O)[C@H]2[C@@H]1C(=O)N1CCc2cc(OC)c(OC)cc2C1)C(=O)OC	1.53	2.1 (inactive)	1.13 (inactive)	4.27 (inactive)	3.01	0.463 (inactive)	-0.174	1.08	1.09	0.0355	1.56	0.0978	0.048	-0.795 (inactive)	0.71	1.3	1.02	1.26	0.882	0.279
O=C1C2C=CC(C(O)c3ccc([N+](=O)[O-])cc3)N(Nc3ccccc3F)C2C(=O)N1c1ccccc1 (stereo not given)	0.67	0.213 (inactive)	0.619 (inactive)	1.05 (inactive)	1.87	-0.774 (inactive)	0.296	-0.316	0.98	-0.0278	1.22	0.912	0.941	1.02 (inactive)	0.436	0.351	-0.0558	0.313	-0.516	0.941
O=C(N1CCOCC1)[C@@]1(Cc2ccccc2)COC(c2ccc(OCCCO)cc2)=N1	0.88	-0.731 (inactive)	-5.55 (inactive)	-1.39 (inactive)	2.95	2.88 (inactive)	0.588	-0.622	0.116	0.518	0.666	1.23	0.84	-0.694 (inactive)	0.132	0.983	-0.309	-0.65	-0.161	0.573
CCN(CC)c1ccc(N2CC=CC34O[C@@H]5C=CCCOC(=O)C5[C@H]3C(=O)N(C(C)CO)[C@@H]4C2=O)cc1 (stereo not given in full)	1.05	-1.01 (inactive)	-1.6 (inactive)	-0.399 (inactive)	2.11	-0.42 (inactive)	0.0815	0.524	0.61	-0.0702	1.85	-0.24	0.477	-0.0428 (inactive)	0.0925	0.519	-0.79	-0.157	-0.0888	1.42
CC(=O)c1ccc(C(O)C2C=CC3C(=O)N(c4ccccc4)C(=O)C3N2Nc2ccc(C(C)C)cc2)cc1 (stereo not given)	1.08	1.24 (inactive)	1.55 (inactive)	-0.0304 (inactive)	2.24	-0.541 (inactive)	0.136	0.101	1.07	0.187	0.696	1.46	0.865	-0.385 (inactive)	1.01	0.806	0.314	1.25	-0.0216	1.05
C=C(CCCC)C(=O)CC[C@@H](OC(=O)c1ccccc1-c1ccccc1C(=O)O)c1ccccc1OCCO	1.23	-0.576 (inactive)	-1.19 (inactive)	-1.61 (inactive)	-0.583	0.306 (inactive)	-0.146	1.2	0.48	-0.178	0.776	-0.286	-0.543	2.3 (inactive)	1.27	-0.121	-0.215	0.27	0.373	0.959
N#Cc1ccc(C(O)C2C=CC3C(=O)NC(=O)C3N2Nc2ccc(Cl)cc2Cl)cc1 (stereo not given)	0.156	-2.93 (inactive)	-0.615 (inactive)	0.448 (inactive)	3.39	-0.343 (inactive)	0.103	-0.185	0.559	-0.0594	1.42	0.558	1.13	1.9 (inactive)	0.599	-0.344	0.0129	-0.124	-0.577	1.03
CC1CC/C=C\[C@H]2OC34C=CCN(c5ccc6ccccc6c5)C(=O)[C@H]3N(C(C)CO)C(=O)[C@@H]4C2C(=O)O1 (stereo not given in full)	0.541	0.612 (inactive)	-0.197 (inactive)	0.407 (inactive)	-0.172	-0.312 (inactive)	-0.244	-1.1	-0.0196	-0.252	1.38	-0.087	0.404	0.0493 (inactive)	-0.83	-1.36	-0.975	-1.04	-0.591	0.265
